These results are taken from PubChem BioAssay AID1458 (National Center for Advancing Translational Sciences (NCATS), 2008).

Out of some 210,000 compounds screened, about 5,900 (2.8%) were called active. Not shown: some 5% with an inconclusive outcome. The sample as a whole holds a higher share of actives than the screen did. A number with no mark means an inactive call. The call rests on the fitted dose curve; in most records, active means well fitted activation curve with a large enough effect; inconclusive means small, poorly fitted or top-dose-only effect; inactive means no such curve, though single readings can be large or run the other way.
Potency means the concentration at half of the fitted maximal effect.

The nature of this experiment: qHTS Assay for Enhancers of SMN2 Splice Variant Expression. Further: nearly all actives have a fitted effect of over 55% in size. On activity change, positive = activation: % of control where 0% means no effect. Conditions: HEK293 SMN2-luciferase splicing reporter, luminescence, 30-36 h; series mostly up to 46.1 µM; activity change, positive = activation: at the top concentration. Put shortly:
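HEK293 cells carry an SMN2 minigene-luciferase reporter in which exon 7 inclusion puts luciferase in frame. Cells were seeded at 2000 cells/well, attached for 10-12 hours, then exposed to compounds for 30-36 hours at 37C before ONE-Glo luminescence.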
With `Cc1ccc(Cl)cc1NC(=O)C(C)n1nnc2sc(-c3ccccc3)cc2c1=O` (configuration not stated), the “activity change, positive = activation” value is 1.18%.
The same measure, in the same setting: to `COc1ccccc1NC(=O)/C=C/C(N)=O` belongs -1.18%; to `COc1ccc(OCC(=O)Nc2nnc(-c3ccco3)s2)cc1`, 4.15%.
The same measure, in the same setting: the figure for `O=C(Nc1cccnc1)c1ccc2c(c1)OCO2` is 27.6%; for `O=C(NCc1ccccn1)c1c(O)c2c([nH]c1=O)CCCC2` it is -17.7%.
As to `CC(=O)c1sc(N/N=C/c2ccc(C(C)C)cc2)nc1C`, the Potency was 17.8 µM (active).
Take `COc1ccc(C(=O)Nc2cccnc2)cc1C(=O)Nc1cccnc1`: the “activity change, positive = activation” value was -8.52%.
Same read-out and setting: the figure for `Oc1ccccc1-c1nc(/C=C/c2ccc(F)cc2)no1` is 3.13%.
The same measure, in the same setting: the figure for `COc1ccc(N(C)C(=O)CCS(=O)(=O)c2cccc3nsnc23)cc1` is 9.32%.
As to `COc1ccc(OC)c(Nc2nc(-c3ccc(O)c(O)c3)cs2)c1`, the Potency is 17.8 µM (active).
For the molecule `COc1ccc(-n2ncc3c(N4CCCc5ccccc54)ncnc32)cc1`, the “activity change, positive = activation” value is -16.2%.
For the molecule `COc1ccc2nc(SCc3ccccc3)nc(C)c2c1`, the Potency is 11.2 µM (active).
`COc1ccc(-c2noc(CSc3nnc(-c4ccccc4)n3-c3ccc(F)cc3)n2)c(OC)c1`: the “activity change, positive = activation” value was 27.6%.
On to `CCCOc1ccccc1C(=O)NCCCC(=O)O`, for which the “activity change, positive = activation” value is -16.9%.
Still for that read-out and setting: to `COC(=O)c1ccccc1NS(=O)(=O)c1ccc2c(c1)CCCN2C(C)=O` belongs -4.36%.
On to `COc1ccc(CNC(=O)c2cc3c(=O)[nH]c4ccc(C)cc4c3s2)c(OC)c1`, for which the “activity change, positive = activation” value is 2.14%.
Still for that read-out and setting: to `O=[N+]([O-])c1ccccc1NCc1ccccc1Cl` belongs -8.19%; to `O=C(NCc1ccccc1)c1cc(-c2cccc(Cl)c2)on1`, 0.862%.
Take `NS(=O)(=O)c1cc(C(=O)NCCOc2ccccc2)c(Cl)cc1Cl`: the “activity change, positive = activation” value was 5.16%.
For the molecule `Cc1ccccc1OCC(=O)Nc1c(C(=O)Nc2ccccc2F)oc2ccccc12`, the “activity change, positive = activation” value was 13.5%.
Same read-out and setting: the figure for `CCc1cccc(NC(=O)CSc2nccn2C)c1` is 16.9%.
Still for that read-out and setting: to `Cc1oc(-c2ccccc2F)nc1CN1CCC(C(=O)NCCc2ccc(Cl)cc2)CC1` belongs 8.98%.
With `O=C(Nc1ccccc1)c1cc2ccccc2[nH]1`, the Potency was 11.2 µM (active).
With `COc1ccc(OCC(=O)NNC(=O)c2cccc(C)c2)cc1`, the “activity change, positive = activation” value is -31.7%.
In the case of `O=C(OC1CCOC1=O)c1ccc(-c2nc3ccccc3s2)s1` (configuration not stated), the Potency was 12.6 µM (active).
Turning to `CCS(=O)(=O)C1=NSC2=NC(=O)/C(=C\c3cc(C)n(-c4cccc(OC)c4)c3C)C(=N)N21`, the “activity change, positive = activation” value was 5.92%.
On the same count and under the same terms, to `COc1ccccc1-c1ccnc2[nH]n(-c3ccccc3)c(=O)c12` belongs 4.34%.
Still for that read-out and setting: to `CC(C)C(=O)OCC(=O)Nc1ccc2c(c1)CCC2` belongs 10.6%; to `COc1ccc2nc(NC(=O)[C@@H]3CCCN3C(=O)c3cccs3)sc2c1`, 2.5%; to `O=C(Nc1cccc(-c2nnc(-c3ccccc3)o2)c1)C1CCCO1` (configuration not stated), 29.6%.
Same read-out and setting: the figure for `N#Cc1c(NC(=O)CCCl)sc2c1CCCCC2` is 3.56%; for `COC(=O)c1ccc(CN2CCC(CO)(Cc3ccc(OC)cc3)CC2)cc1` it is -21.1%; for `Cn1c(=O)nc2n(-c3ccc(Br)cc3)c3cccc(Cl)c3cc-2c1=O` it is 9.55%.
In the case of `CSc1ccc(/C=N/NC(=O)c2cccc(Cl)c2)cc1`, the Potency is 10 µM (active).
Regarding `Cc1oc2ccc(O)c(CN3CCCCC3)c2c1C(=O)Nc1cccc(C(F)(F)F)c1`, the “activity change, positive = activation” value is -3.24%.
Same read-out and setting: the figure for `COc1ccc(CNC(=O)c2cc3c(-c4ccccc4F)nn(C)c3s2)c(OC)c1` is -4.64%; for `CCCCNC(=O)c1cc(-c2ccc(Cl)c(Cl)c2)on1` it is 3.08%; for `CCOc1ccc(CCNC(=O)Cn2nc(CC)n3c(cc4sc(CC)cc43)c2=O)cc1OCC` it is -6.23%.
The same measure, in the same setting: the figure for `COc1ccccc1C(=O)NCCn1cc(SCc2ccccc2Cl)c2ccccc21` is -39.6%.
As to `CCOC(=O)N1CCc2c(sc3c2c(=O)n(Cc2ccccc2)c(=O)n3CC(=O)Nc2cccc(C)c2)C1`, the “activity change, positive = activation” value was 3.36%.
For the molecule `Cc1ccnc(Nc2nc3ccccc3s2)n1`, the Potency is 3.55 µM (active).
`COc1ccccc1N1CCN(C(=O)c2cn(-c3ccccc3)nc2-c2cccnc2)CC1`: the Potency is 22.4 µM (active).
As for `CCc1ccc(NC2Nc3cc(C)nn3S2)cc1` (configuration not stated), the Potency is 11.2 µM (active).
For the molecule `CN1CCN(c2ccc(NC(=O)c3ccc4c(c3)OCCO4)cc2Cl)CC1`, the Potency was 14.1 µM (active).
Turning to `Cc1ccc(CCNC(=O)c2ccc3c(c2)N(Cc2cc(C)ccc2C)C(=O)c2ccccc2S3=O)cc1` (configuration not stated), the “activity change, positive = activation” value is -9.89%.
In the case of `COc1ccc(CCNC(=O)c2cc(-c3ccc4c(c3)OCO4)on2)cc1OC`, the “activity change, positive = activation” value was 1.05%.
As to `COC(=O)c1sc(NC(=O)c2csc3c2CCCC3)nc1C`, the Potency was 2.51 µM (active).
With `COc1ccc(Cl)cc1NC(=O)CSc1nc(-c2cccs2)cc(C(F)(F)F)n1`, the “activity change, positive = activation” value is -0.0208%.
Consider `COc1ccc(-c2nc3c(c4c2C[C@H](c2ccccc2)OC4)CN(S(=O)(=O)c2c(C)noc2C)CC3)c(C)c1`, for which the activity change, positive = activation was -6.74% [at 9.22 µM].
On the same count and under the same terms, the figure for `Cc1nn(-c2nc(-c3ccccc3)cc(C(F)(F)F)n2)c(C)c1Cl` is -3.6%.
Regarding `O=c1[nH]c2cc(Br)ccc2n2cccc12`, the “activity change, positive = activation” value is 22.8%.
With `Cc1ccc(-c2noc(CN3CCN(Cc4ccccc4)CC3)n2)cc1`, the “activity change, positive = activation” value is -89.9%.
On the same count and under the same terms, the figure for `Cc1ccc(-c2nc(CS(=O)(=O)CC(=O)NCc3ccccc3Cl)c(C)o2)cc1` is 5.89%.
Consider `Cc1noc(NS(=O)(=O)c2ccc(N/C=C/C(=O)c3ccccc3)cc2)c1C`, for which the “activity change, positive = activation” value is 20.6%.
For the molecule `Cc1cc2n(n1)C(c1cc(C(C)(C)C)c(O)cc1O)Nc1ccccc1-2` (configuration not stated), the “activity change, positive = activation” value is -2.87%.
For the molecule `Cc1cc(C)cc(OCC(=O)Nc2nc(-c3ccc(F)cc3)ns2)c1`, the “activity change, positive = activation” value is 0.535%.
For `COc1cccc(-c2nc3n(n2)C(c2ccccc2Cl)C(C(N)=O)=C(C)N3)c1` (configuration not stated), the Potency was 15.8 µM (active).
Consider `COc1ccc(-n2c(C)nc3c(cnn3-c3ccc(F)cc3)c2=O)cc1`, for which the “activity change, positive = activation” value was -9.72%.
Still for that read-out and setting: the figure for `CCOc1ccc(S(=O)(=O)Nc2nc3cc(OC)ccc3s2)cc1` is 8.16%.
Still for that read-out and setting: the figure for `CC(C)Cn1c(-c2ccc(S(=O)(=O)N3CCOCC3)cc2)csc1=Nc1cc(Cl)ccc1Cl` is 0.999%; for `COc1ccc(-c2cc(-c3ccccc3)nc3c2COc2ccc(Cl)cc2-3)cc1` it is 2.81%.
Still for that read-out and setting: to `COc1cccc(C(=O)N(Cc2cccc(Cl)c2)Cc2ccco2)c1` belongs -32%.
In the case of `Cc1nn(-c2ccccc2)c2c1C(c1cccc([N+](=O)[O-])c1)N(c1ccccc1)C(=O)N2` (configuration not stated), the “activity change, positive = activation” value is 24.3%.
With `Cc1ccc(-n2c(C)cc(C(=O)CSc3nnc4ccccn34)c2C)cc1`, the Potency was 2.24 µM (active).
For `O=C(Nc1ccccc1)c1ccccc1NC(=O)C(F)(F)F`, the Potency was 10 µM (active).
For the molecule `O=C(CC1Oc2ccccc2NC1=O)NCc1ccc(F)cc1` (configuration not stated), the “activity change, positive = activation” value was 10.9%.
On the same count and under the same terms, to `N=c1oc2ccccc2cc1C(=O)N/N=C/c1ccccc1` belongs -26.9%.
